# Measured values: the supplement of paper PMC10338343
# ± gives the standard deviation.
# Test system: MILI (PIWIL2) piRISC loaded with piRNA #1 (26 nt);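 also: 1 nM active piRISC with 0.1 nM target library at 33 °C single turnover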
# Assay: pre-steady-state target cleavage rate (min^-1); guide: piRNA #1 5'p-UGAGGUAGUAGGUUGUAUAGUAUCCA; higher = faster piRNA-guided slicing of the target
# Details: auxiliary factor: 500 nM mouse GTSF1
# Summary of the method: (§1)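 The pre-steady-state cleavage rate was calculated from a burst-and-steady-state fit. Data came from Cleave-'n-Seq, in which […] transcribed, DNA-blocked target RNA library was mixed with 1 nM active affinity-purified piRISC carrying one synthetic guide, with or without 500 nM GTSF1 partner protein, in HEPES–potassium acetate buffer at 33 °C for 0–8 or 0–960 min. Uncleaved targets were sequenced and normalised to depth and to weakly complementary targets, three trials were pooled, and k3 was capped at 0.0001 min^-1.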
row,Sequence,pre-steady-state target cleavage rate
1,GGAGACCUAACUAUACAACCUAUUACCUCA,0.0965 ± 0.018
2,GGAGAGGAUACUAUACAACCUACUACCUCC [g2:g25:cont:t1C],0.146 ± 0.013
3,GGAGACGAUACUAUACAUCCUACUACCUCA,0.289 ± 0.024
4,GGAGACGAUACUAUACUACCUUCUACCUCA,0.025 ± 0.0053
5,GGAGUGGAUACUAUAGAACCUACUACCUCA,0.178 ± 0.0098
6,GGAGACCUAACUAUAUAACCUACUACCUCA,0.117 ± 0.015
7,GGAGUGGAUACUAUACAACGUACUUCCUCA,0.0153 ± 0.0037
8,GGAGAGGAUACUAUACAACCUACUACUUCA,0.153 ± 0.015
9,GGAGACCAUACUAUACAACCUACUUGGAGA [g7:g23:cont:t1A],0.00469 ± 0.0036
10,GGAGUGGAUACAUACAACCUACUACCUCA,0.131 ± 0.011
11,GGAGAGGAUACUAUACAAGCUACAACCUCA,0.0872 ± 0.017
12,GGAGUGGAUACUAUACUACCUAGUACCUCA,0.0719 ± 0.013
13,GGAGACCAUACUAUACAAGCUACUUCCUCA,0.193 ± 0.016
14,GGAGACGUUACUAUACUACCUACUACCUCA,0.169 ± 0.011
15,GGAGAGGAUACUAUACAUCCUACUACCACA,0.0843 ± 0.016
16,GGAGUGGAUACUAUAGCAACCUACUACCUCA,0.188 ± 0.009
17,GGAGACCUAUGAUAUGAACCUACUACCCCA,< 0.0001
18,GGAGAGGUUACUAUACAACCUACUACCUCA,0.197 ± 0.014
19,GGAGUGGAUACUAUUCAACCUACUACGUCA,0.0439 ± 0.0069
20,GGAGACGAUACUAUACAACCUAUACCUCA,0.0145 ± 0.0044

row,Sequence,pre-steady-state target cleavage rate
1,GGAGAGGUUACUAUACUACCUACUACCUCA,0.151 ± 0.011
2,GGAGUUGAUACUAUACAACCUACUACCUCA,0.204 ± 0.012
3,GGAGACCUAAUUAUACAACCUACUACCUCA,0.0979 ± 0.011
4,GGAGACGAUACUAGUACAACCUACUACCUCA,0.153 ± 0.013
5,GGAGUGGAUACUAUACAACCUACUACGACA,0.0497 ± 0.008
6,GGAGAGGAUACUAUACAAGCUACUACCACA,0.243 ± 0.019
7,GGAGAGGAUACUAUACAUCCAACUACCUCA,0.0065 ± 0.0019
8,GGAGACGAUACUAUAGAACCUACUAGCUCA,0.0159 ± 0.0077
9,GGAGACCUUUCUAUACAUCCUACUACCUCA,0.158 ± 0.013
10,GGAGACCAUACUAUACAACUUACUACCUCA,0.0165 ± 0.0023
11,GGAGACGAUACUAAACAACCUACUACCUCA,0.207 ± 0.016
12,GGAGUGGAUUCUAUACAACCUACUACCUCA,0.175 ± 0.0091
13,GGAGAGGAAACUAUACAACCUACUACCUGA,0.047 ± 0.014
14,GGAGACCUUACUAUACAACCUGCUACCUCA,0.0466 ± 0.0081
15,GGAGACCAUACUAUACAACCUACAACCUGA,0.0179 ± 0.0095
16,GGAGAGGAUACUAAACAAGCUACUACCUCA,0.165 ± 0.014
17,GGAGACCUAACUAUACAACCUCCUACCUCA,0.0273 ± 0.011
18,GGAGACCUAACUAAUACAACCUACUACCUCA,0.103 ± 0.025
19,GGAGAAGAUACUAUACAACCUACUACCUCA,0.22 ± 0.016
20,GGAGAGGAUACUAUACAACGUACUACCUGA,0.0116 ± 0.0027

# Test system: EfPiwi piRISC loaded with piRNA #1 (26 nt)
# Assay: pre-steady-state target cleavage rate (min^-1); auxiliary factor: 500 nM Ephydatia muelleri Gtsf1; guide: piRNA #1 5'p-UGAGGUAGUAGGUUGUAUAGUAUCCA; MIWI and MILI are mouse PIWI proteins and EfPiwi is from a freshwater sponge; tags in brackets are library labels; higher = faster piRNA-guided slicing of the target
# Details: not given
# Summary of the method: as §1
row,Sequence,pre-steady-state target cleavage rate
1,GGAGACCUAACUAUACAACCUAUUACCUCA,0.00738 ± 0.0043
2,GGAGAGGAUACUAUACAACCUACUACCUCC [g2:g25:cont:t1C],0.12 ± 0.046
3,GGAGACGAUACUAUACAUCCUACUACCUCA,0.00772 ± 0.0032
4,GGAGACGAUACUAUACUACCUUCUACCUCA,0.00418 ± 0.0025
5,GGAGUGGAUACUAUAGAACCUACUACCUCA,0.00377 ± 0.0019
6,GGAGACCUAACUAUAUAACCUACUACCUCA,0.0063 ± 0.0034
7,GGAGUGGAUACUAUACAACGUACUUCCUCA,0.00364 ± 0.0017
8,GGAGAGGAUACUAUACAACCUACUACUUCA,0.121 ± 0.05
9,GGAGACCAUACUAUACAACCUACUUGGAGA [g7:g23:cont:t1A],0.00547 ± 0.0034
10,GGAGUGGAUACAUACAACCUACUACCUCA,0.131 ± 0.048
11,GGAGAGGAUACUAUACAAGCUACAACCUCA,0.00258 ± 0.0015
12,GGAGUGGAUACUAUACUACCUAGUACCUCA,0.00311 ± 0.0019
13,GGAGACCAUACUAUACAAGCUACUUCCUCA,0.00551 ± 0.0027
14,GGAGACGUUACUAUACUACCUACUACCUCA,0.00494 ± 0.0024
15,GGAGAGGAUACUAUACAUCCUACUACCACA,0.00374 ± 0.0014
16,GGAGUGGAUACUAUAGCAACCUACUACCUCA,0.0919 ± 0.034
17,GGAGACCUAUGAUAUGAACCUACUACCCCA,< 0.0001
18,GGAGAGGUUACUAUACAACCUACUACCUCA,0.0625 ± 0.025
19,GGAGUGGAUACUAUUCAACCUACUACGUCA,0.00281 ± 0.0015
20,GGAGACGAUACUAUACAACCUAUACCUCA,0.00289 ± 0.0018

row,Sequence,pre-steady-state target cleavage rate
1,GGAGAGGUUACUAUACUACCUACUACCUCA,0.00488 ± 0.0024
2,GGAGUUGAUACUAUACAACCUACUACCUCA,0.193 ± 0.06
3,GGAGACCUAAUUAUACAACCUACUACCUCA,0.0144 ± 0.0065
4,GGAGACGAUACUAGUACAACCUACUACCUCA,0.0047 ± 0.0025
5,GGAGUGGAUACUAUACAACCUACUACGACA,0.00539 ± 0.0025
6,GGAGAGGAUACUAUACAAGCUACUACCACA,0.00317 ± 0.0019
7,GGAGAGGAUACUAUACAUCCAACUACCUCA,0.00419 ± 0.0022
8,GGAGACGAUACUAUAGAACCUACUAGCUCA,0.00419 ± 0.0018
9,GGAGACCUUUCUAUACAUCCUACUACCUCA,0.00708 ± 0.0041
10,GGAGACCAUACUAUACAACUUACUACCUCA,0.00338 ± 0.0027
11,GGAGACGAUACUAAACAACCUACUACCUCA,0.0292 ± 0.012
12,GGAGUGGAUUCUAUACAACCUACUACCUCA,0.00893 ± 0.0047
13,GGAGAGGAAACUAUACAACCUACUACCUGA,0.0041 ± 0.0024
14,GGAGACCUUACUAUACAACCUGCUACCUCA,0.0174 ± 0.0079
15,GGAGACCAUACUAUACAACCUACAACCUGA,0.00439 ± 0.0042
16,GGAGAGGAUACUAAACAAGCUACUACCUCA,0.00412 ± 0.0017
17,GGAGACCUAACUAUACAACCUCCUACCUCA,0.00446 ± 0.0029
18,GGAGACCUAACUAAUACAACCUACUACCUCA,0.0103 ± 0.0044
19,GGAGAAGAUACUAUACAACCUACUACCUCA,0.0965 ± 0.035
20,GGAGAGGAUACUAUACAACGUACUACCUGA,0.00359 ± 0.0014
